Laboratory results taken from PubChem BioAssay (NCI).
The panel holds about 83,000 compounds, 20% with a hit somewhere; the sample as a whole holds those more often.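 Activity criterion: percent growth below 10, measured after cells in 96-well plates were exposed to a single compound concentration for 48 hours.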 The source made the active and inactive calls.

Assays:
Assay in all cases: NCI-60 one-dose screen, 48 h (100 = growth as untreated, 0 = no growth, -100 = all killed)
Details in all cases: 10 µM unless noted
DU-145 prostate = system: DU-145 prostate
K-562 leukemia = system: K-562 leukemia
MALME-3M melanoma = system: MALME-3M melanoma
MDA-MB-231 breast = system: MDA-MB-231 breast
RXF 393 renal = system: RXF 393 renal
SF-268 CNS = system: SF-268 CNS
SF-295 CNS = system: SF-295 CNS
SF-539 CNS = system: SF-539 CNS
UACC-257 melanoma = system: UACC-257 melanoma
M14 melanoma = system: M14 melanoma

Measured: growth

COc1ccc(C2CC(n3nnnc3-c3ccccc3)=NN2)cc1 (stereo unspecified)
inactive: DU-145 prostate 70.5% | K-562 leukemia 15.6% | MALME-3M melanoma 73.9% | MDA-MB-231 breast 40.2% | RXF 393 renal 102% | SF-268 CNS 75.4% | SF-295 CNS 27.2% | SF-539 CNS 37.9% | UACC-257 melanoma 101% | M14 melanoma 35.4%

N#C/C(=C\c1ccc(Br)cc1)n1nnc2cccc(F)c21
active: DU-145 prostate 0.426% | MDA-MB-231 breast -1.07% | RXF 393 renal -23.6% | SF-539 CNS 1.06%
inactive: K-562 leukemia 12.7% | MALME-3M melanoma 37.7% | SF-268 CNS 24.4% | SF-295 CNS 55.4% | UACC-257 melanoma 37.3% | M14 melanoma 10.9%

CCOC(=O)N1CCc2c(sc3nc4nc[nH]n4c(=O)c23)C1
inactive: DU-145 prostate 107% | K-562 leukemia 105% | MALME-3M melanoma 102% | MDA-MB-231 breast 99.9% | RXF 393 renal 104% | SF-268 CNS 99.7% | SF-295 CNS 103% | SF-539 CNS 94.6% | UACC-257 melanoma 109% | M14 melanoma 98.4%

O=C(Nc1ccc2cc3ccc(NC(=O)NC4CCCCC4)cc3nc2c1)NC1CCCCC1
inactive: DU-145 prostate 97.3% | K-562 leukemia 16.8% | MALME-3M melanoma 106% | MDA-MB-231 breast 101% | RXF 393 renal 15.7% | SF-268 CNS 68.1% | SF-295 CNS 45.6% | SF-539 CNS 50.1% | UACC-257 melanoma 99.8% | M14 melanoma 90.5%

COc1ccc(C(=O)/C=C/c2ccc(OCc3ccccc3)c(OC)c2)cc1OC
inactive: DU-145 prostate 36.7% | K-562 leukemia 20.7% | MALME-3M melanoma 56.4% | MDA-MB-231 breast 55.3% | RXF 393 renal 75.1% | SF-268 CNS 43.8% | SF-295 CNS 57.1% | SF-539 CNS 83.3% | UACC-257 melanoma 63.2% | M14 melanoma 83.1%

Nc1ncc(C#Cc2cncc(NC(=O)c3cccc(C(F)(F)F)c3)c2)c2cccnc12
active: K-562 leukemia 7.45% | MALME-3M melanoma -6.22%
inactive: DU-145 prostate 43.7% | MDA-MB-231 breast 36% | SF-268 CNS 58.4% | SF-295 CNS 61.2% | SF-539 CNS 43.8% | UACC-257 melanoma 71.7% | M14 melanoma 18.2%

C#CC(=O)Nc1cccc2c1cc(C)n2-c1nc2c(c(NCc3ccccc3)n1)CCCC2
active: DU-145 prostate -97.1% | K-562 leukemia -13.5% | MALME-3M melanoma -64.4% | MDA-MB-231 breast -53% | RXF 393 renal -94.4% | SF-268 CNS -29.7% | SF-295 CNS -85.4% | SF-539 CNS -79.7% | UACC-257 melanoma -73% | M14 melanoma -65.3%

COc1ccc(C(=O)c2cc3c(N)c(C(=O)Nc4ccc(Cl)cc4)sc3nc2C)cc1
inactive: DU-145 prostate 90.1% | K-562 leukemia 31.1% | MALME-3M melanoma 58.7% | MDA-MB-231 breast 81.2% | SF-268 CNS 56.4% | SF-295 CNS 89.3% | SF-539 CNS 71.9% | UACC-257 melanoma 77.3% | M14 melanoma 61.5%

COc1ccc(Cl)cc1NC(=O)c1c(NC(=O)C(F)(F)C(F)(F)F)sc2c1CCCCC2
inactive: DU-145 prostate 19.3% | K-562 leukemia 17.6%
active: MALME-3M melanoma -24.5% | MDA-MB-231 breast -18.6% | SF-268 CNS 6.13% | SF-295 CNS -25.2% | SF-539 CNS 4.26% | UACC-257 melanoma -16.5% | M14 melanoma 0.83%

Cc1ccccc1CNc1ccc(N2CCOCC2)cc1
inactive: DU-145 prostate 102% | K-562 leukemia 101% | MALME-3M melanoma 102% | MDA-MB-231 breast 101% | RXF 393 renal 114% | SF-268 CNS 93.4% | SF-295 CNS 99.2% | SF-539 CNS 111% | UACC-257 melanoma 103% | M14 melanoma 100%

CCNC(=O)c1[nH]cc(-c2ccc(OC)cc2)c1-c1cc(OC)c(OC)c(OC)c1
inactive: DU-145 prostate 69.3% | K-562 leukemia 12.1% | MALME-3M melanoma 35.4% | MDA-MB-231 breast 74.5% | SF-268 CNS 58.8% | SF-295 CNS 30.3% | SF-539 CNS 29.1% | UACC-257 melanoma 81.3% | M14 melanoma 51.4%

CN1CCCC1=Nc1ccccc1
inactive: DU-145 prostate 116% | K-562 leukemia 100% | MALME-3M melanoma 104% | MDA-MB-231 breast 109% | RXF 393 renal 103% | SF-268 CNS 124% | SF-295 CNS 96.7% | SF-539 CNS 113% | UACC-257 melanoma 101% | M14 melanoma 117%

COc1ccc(-c2nc(N/N=C/c3cccc(Br)c3)nc(N3CCOCC3)c2C#N)cc1
active: K-562 leukemia 3.14% | MALME-3M melanoma 7.31% | UACC-257 melanoma -17.9%
inactive: DU-145 prostate 49.8% | MDA-MB-231 breast 72.2% | SF-268 CNS 81.4% | SF-295 CNS 54.2% | SF-539 CNS 55.9% | M14 melanoma 24.8%

COc1cccc(NC(=O)c2cccc(-c3cc(=O)c4c(OC)c(OC)c(OC)cc4o3)c2)c1
inactive: DU-145 prostate 71.8% | K-562 leukemia 40.3% | MALME-3M melanoma 84.8% | MDA-MB-231 breast 59.6% | RXF 393 renal 47.9% | SF-268 CNS 63.1% | SF-295 CNS 70.8% | SF-539 CNS 77.5% | UACC-257 melanoma 92.4% | M14 melanoma 73.5%

COc1ccc(-c2cnc(N)nc2-c2ccc(OC)cc2O)cc1
inactive: DU-145 prostate 99.2% | K-562 leukemia 80.4% | MALME-3M melanoma 126% | MDA-MB-231 breast 99.4% | SF-268 CNS 107% | SF-295 CNS 101% | SF-539 CNS 88.1% | UACC-257 melanoma 112% | M14 melanoma 109%

CCOC(=O)c1c(C)nc2c(c1N)C(=O)C(=O)N2Cc1ccc(C(F)(F)F)cc1
inactive: DU-145 prostate 84.5% | K-562 leukemia 36.2% | MALME-3M melanoma 59.3% | MDA-MB-231 breast 75.6% | RXF 393 renal 58.7% | SF-268 CNS 59.7% | SF-295 CNS 81% | SF-539 CNS 52.6% | UACC-257 melanoma 74.2% | M14 melanoma 53%

Clc1cc(Cl)cc(N2N=C(c3cccc(Nc4ccncc4)c3)CC2c2ccc3c(c2)OCO3)c1 (stereo unspecified)
active: K-562 leukemia 3.33% | MALME-3M melanoma -40.2%
inactive: DU-145 prostate 28.9% | MDA-MB-231 breast 33.1% | SF-268 CNS 72.1% | SF-295 CNS 40.7% | SF-539 CNS 83.3% | UACC-257 melanoma 51.2% | M14 melanoma 85.3%

CCCCCCCCN1C(=O)/C(=c2\sc3n(c2=O)C2C(NN=3)N(CC)C(=O)N2CC)c2ccccc21 (stereo unspecified)
inactive: DU-145 prostate 97.8% | K-562 leukemia 92.6% | MALME-3M melanoma 82.6% | MDA-MB-231 breast 71.5% | SF-268 CNS 65.3% | SF-295 CNS 73% | SF-539 CNS 59.9% | UACC-257 melanoma 96.3% | M14 melanoma 95.4%

COc1cc(OC)cc(C2C3=C(COC3=O)Nc3cc(OC)ccc32)c1 (stereo unspecified)
active: DU-145 prostate -30.2% | MDA-MB-231 breast -7.98% | SF-539 CNS 1.4% | M14 melanoma 3.85%
inactive: K-562 leukemia 11.9% | MALME-3M melanoma 71.6% | SF-268 CNS 18.1% | SF-295 CNS 10.9% | UACC-257 melanoma 45.5%

CC1(C)CN(Cc2ccccc2)CCN1Cc1ccccc1
inactive: DU-145 prostate 114% | K-562 leukemia 98.8% | MALME-3M melanoma 116% | MDA-MB-231 breast 101% | SF-268 CNS 105% | SF-295 CNS 101% | SF-539 CNS 107% | UACC-257 melanoma 89.1% | M14 melanoma 107%

COc1ccc2c(c1)c(CC(=O)NCCOCCOCC(=O)Nc1ccc(OC)c(C(N)=O)c1O)c(C)n2C(=O)c1ccc(Cl)cc1
inactive: DU-145 prostate 107% | K-562 leukemia 91.5% | MALME-3M melanoma 118% | MDA-MB-231 breast 92% | RXF 393 renal 92.9% | SF-268 CNS 88.9% | SF-295 CNS 93.8% | SF-539 CNS 99.9% | UACC-257 melanoma 113% | M14 melanoma 98.3%

O=C(Nc1nc(-c2ccc(Br)cc2)cs1)c1cc(-c2ccc(Br)cc2)nc2ccc(Cl)cc12
inactive: DU-145 prostate 92.6% | K-562 leukemia 56.6% | MALME-3M melanoma 105% | MDA-MB-231 breast 74.1% | RXF 393 renal 100% | SF-268 CNS 85% | SF-295 CNS 97.8% | SF-539 CNS 99.1% | UACC-257 melanoma 101% | M14 melanoma 99.1%

COc1ccc(-c2nc(SCCC(C)C)nc(N/N=C(/C)c3ccc(C)cc3)c2C#N)cc1
inactive: DU-145 prostate 104% | K-562 leukemia 94.6% | MALME-3M melanoma 103% | MDA-MB-231 breast 71% | SF-268 CNS 93.2% | SF-295 CNS 97.7% | SF-539 CNS 86.9% | UACC-257 melanoma 98% | M14 melanoma 90.4%

C=C1C(=O)O[C@H]2[C@H]1CC/C(COC(=O)CCCc1c[nH]c3ccccc13)=C\CC[C@@]1(C)O[C@@H]21
active: K-562 leukemia -9.04%
inactive: DU-145 prostate 49.6% | MALME-3M melanoma 86.4% | MDA-MB-231 breast 35.4% | RXF 393 renal 32.7% | SF-268 CNS 60.8% | SF-295 CNS 82% | SF-539 CNS 41.7% | UACC-257 melanoma 64.1% | M14 melanoma 53.1%

CN1C(=O)N(C)C2NC(N/N=C/c3ccccc3)=NC21 (stereo unspecified)
inactive: DU-145 prostate 108% | K-562 leukemia 107% | MALME-3M melanoma 97.9% | MDA-MB-231 breast 104% | SF-268 CNS 99.8% | SF-295 CNS 101% | SF-539 CNS 94.9% | UACC-257 melanoma 98.8% | M14 melanoma 98.8%

Nc1c(Cl)cc([N+](=O)[O-])cc1Br
inactive: DU-145 prostate 105% | K-562 leukemia 99.1% | MALME-3M melanoma 107% | MDA-MB-231 breast 101% | RXF 393 renal 98.2% | SF-268 CNS 97.1% | SF-295 CNS 74% | SF-539 CNS 114% | UACC-257 melanoma 91.3% | M14 melanoma 114%

O=C(O)/C=C\C(=O)N1C/C(=C\c2ccccc2Cl)C(=O)/C(=C/c2ccccc2Cl)C1
inactive: UACC-257 melanoma 67.3% | M14 melanoma 12%
active: DU-145 prostate -34.2% | K-562 leukemia 8.25% | MALME-3M melanoma 2.25% | MDA-MB-231 breast -15.4% | RXF 393 renal -95.8% | SF-268 CNS -33.7% | SF-295 CNS -13% | SF-539 CNS -20.9%

Clc1ccc(N2N=C(c3cccc(Nc4ccncc4)c3)CC2c2ccc3c(c2)OCO3)cc1 (stereo unspecified)
inactive: DU-145 prostate 41.9% | MALME-3M melanoma 25.5% | MDA-MB-231 breast 37.8% | SF-268 CNS 63.1% | SF-295 CNS 39% | SF-539 CNS 81.9% | UACC-257 melanoma 86%
active: K-562 leukemia 5.23% | M14 melanoma -52.4%

Cc1ccccc1C(c1ccccc1)c1ccccc1C
inactive: DU-145 prostate 117% | K-562 leukemia 105% | MALME-3M melanoma 109% | MDA-MB-231 breast 104% | SF-268 CNS 99.7% | SF-295 CNS 97.7% | SF-539 CNS 106% | UACC-257 melanoma 71.3% | M14 melanoma 80.3%
